Compound activity from PubChem.
An excerpt weighted towards active compounds, which were near 6.2% of everything screened.
AHR act: AHR activators, primary screen, cell-based, luminescence, luciferase reporter, human. actives 2.5% (n = 320,000). Aryl hydrocarbon receptor (Homo sapiens), P35869. AHR-responsive luciferase reporter cells. activation, % at 5 µM; in the data active means activation above about 47%;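 further: 0% = vehicle wells and 100% = reference agonist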
Target sequence (P35869 whole entry, looked up): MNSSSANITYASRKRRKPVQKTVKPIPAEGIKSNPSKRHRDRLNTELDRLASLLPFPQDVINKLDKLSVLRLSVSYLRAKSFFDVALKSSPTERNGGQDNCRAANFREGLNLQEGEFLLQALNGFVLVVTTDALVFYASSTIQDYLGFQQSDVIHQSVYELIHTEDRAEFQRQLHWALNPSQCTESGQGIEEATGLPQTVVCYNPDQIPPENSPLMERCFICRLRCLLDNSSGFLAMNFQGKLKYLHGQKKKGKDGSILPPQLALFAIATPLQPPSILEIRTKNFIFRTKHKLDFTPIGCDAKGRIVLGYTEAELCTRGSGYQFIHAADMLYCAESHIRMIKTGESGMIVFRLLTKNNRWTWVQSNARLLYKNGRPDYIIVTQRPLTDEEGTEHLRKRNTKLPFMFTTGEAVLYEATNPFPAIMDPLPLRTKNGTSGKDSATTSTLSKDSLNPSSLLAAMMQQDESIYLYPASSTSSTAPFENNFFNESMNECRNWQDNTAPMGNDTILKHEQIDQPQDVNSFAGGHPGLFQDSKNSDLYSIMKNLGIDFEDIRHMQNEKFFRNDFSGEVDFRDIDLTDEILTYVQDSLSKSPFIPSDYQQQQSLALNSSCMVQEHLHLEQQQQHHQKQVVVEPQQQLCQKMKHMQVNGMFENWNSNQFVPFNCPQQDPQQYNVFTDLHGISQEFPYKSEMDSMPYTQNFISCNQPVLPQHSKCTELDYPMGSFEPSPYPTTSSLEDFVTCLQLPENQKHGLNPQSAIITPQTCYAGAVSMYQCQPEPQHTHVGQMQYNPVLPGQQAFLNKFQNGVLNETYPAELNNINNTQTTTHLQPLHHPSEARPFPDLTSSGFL
Mot1-301 SUMO: yeast Mot1-301 growth rescue at high temperature, primary screen, SUMOylation pathway inhibitor project, S. cerevisiae, ATP luminescence, 38.5C; S. cerevisiae Mot1-301 growth rescue; percent above DMSO median, 100 means doubled; growth rescue, % at 18.8 µM; actives 1% (n = 320,000);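 active means every valid replicate shows activation above 250% relative to neutral control wells; inactive means the rest, any valid replicate at or below 250%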;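 further: OY570 slx delta 5 strain wells were the positive control but not used for scaling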
Cardio protect: cardioprotection against H2O2-induced cell death, primary screen, uHTS, H9c2 cells, ATPLite luminescence; actives 0.63% (n = 360,000); H9c2 cardiomyocytes, H2O2 injury protection, 2 h; protection from H2O2 cell death, % at 20 µM;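 active means compounds giving at least 50% protection of heart cells from peroxide-induced death in the single-dose screen, raw or plate-pattern-corrected value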;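 further: 0% = DMSO wells with peroxide and 100% = DMSO wells without peroxide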
NTR1 agonist: agonists of human NTR1, primary screen, imaging, U2OS cells, beta-arrestin-GFP, high content; Neurotensin receptor type 1 (Homo sapiens), P30989; NTR1-U2OS beta-arrestin-GFP spot imaging, agonist mode; activation, % at 20 µM; actives 0.17% (n = 330,000); AID 493036, 2011;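 active means activation at or above 40% of the spot to cytoplasm intensity ratio, with at least 20 cells analyzed; inconclusive means wells under 20 cells, flagged as cytotoxic or low count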;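 further: 0% = DMSO without peptide and 100% = 100 nM NTR1 peptide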
AI-2 QS modul: Vibrio harveyi AI-2 quorum sensing modulators, primary screen, JMH597 strain, luminescence/OD600 ratio; Vibrio harveyi JMH597 AI-2 luminescence/OD600 ratio, 9 h; stronger effect = lower value; strain lacks LuxN and CqsS sensors; 0 = neutral-control median; activity change, % at 7.5 µM; actives 0.4% (n = 300,000); AID 2094, 2009; in the data active means activity change below about -75%, passing the limit was not always enough; inconclusive means no clear call, values can overlap the other calls;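 further: luminescence divided by OD600 gain over 9 h not by final OD600 alone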
GRIN3A LBD mod: binders of NR3A ligand-binding domain, primary screen, biophysical, differential scanning fluorimetry, uHTS; actives 2.5% (n = 340,000); NR3A LBD differential scanning fluorimetry, Tm shift; 0% = protein alone, 100% = glycine-bound protein; Tm shift relative to glycine control, % at 25 µM; AID 1259313, 2017;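 active means melting temperature shift of at least 10% of the positive control shift, at one fixed dose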
The depositor's hits bear a star; ? = inconclusive; nt = no result shown.

SMILES	AHR act	Mot1-301 SUMO	Cardio protect	NTR1 agonist	AI-2 QS modul	GRIN3A LBD mod
COc1cc2[nH]c(=O)n3nc(-c4ccccc4)nc3c2cc1OC	-7.3	10.4	95.2*	2.5	10.8	-0.1
CCOc1ccc(CCNC(=O)COC(=O)c2cccs2)cc1OCC	3.8	1.0	-1.6	0.0	22.9	0.8
COc1cc(-c2cc3nc(NCCc4ccncc4)ccn3n2)cc(OC)c1OC	nt	nt	16.4	nt	nt	nt
Cc1ccc2nc(NCc3ccccc3)c(C=O)c(=O)n2c1	0.1	-6.4	5.9	0.7	-4.5	13.7*
COCc1ccc(C(=O)NC2CCCc3c2cnn3-c2ccc(C)c(C)c2)o1 (stereo not drawn)	0.1	-2.7	-6.5	-0.7	12.9	-0.6
CN(C)c1ccc(-c2nc3ccccc3n2C)cc1	8.0	-12.0	-24.8	0.4	3.7	-2.7
O=C(NC(=S)NCCc1ccccn1)c1ccco1	2.9	60.9	7.3	-1.0	0.1	243.9*
Cc1ccc(C(=O)Nc2ccc3ccccc3c2)cc1	-3.5	-3.9	-20.2	0.2	3.4	15.6*
CCc1nnc(NS(=O)(=O)c2ccc(NC(=S)NC(=O)/C=C/c3ccc(C(C)C)cc3)cc2)s1	-0.8	-12.2	-4.3	5.3	22.0	15.0*
COc1cc(-c2cc(=O)c3ccc(O)cc3o2)cc(OC)c1OC	nt	nt	3.0	nt	nt	nt
CCCNC(=O)c1ccc(N2CCC3(CC2)CC(c2cccc(Br)c2)=NO3)c([N+](=O)[O-])c1	0.3	-16.6	-14.8	-1.4	11.7	-11.4
C[C@H](CO)N1C[C@H](C)[C@@H](CN(C)S(=O)(=O)c2ccccc2)Oc2ccc(NC(=O)Nc3ccccc3)cc2C1=O	-0.6	2.3	75.6*	3.8	nt	4.4
CCc1ccc(OCC(=O)Nc2ccc3oc(=O)ccc3c2)cc1	-1.2	82.8	-0.8	1.8	4.2	-4.1
CCOc1ccc(NC(=S)NS(=O)(=O)c2cc(Br)ccc2OCC)cc1	0.9	12.8	0.4	-0.6	10.2	0.8
Cc1ccc(CN(Cc2cc3cccc(C)c3[nH]c2=O)C(=O)N(C)C)cc1	2.8	316.7*	-8.5	0.3	16.4	-0.6
[O-]/C(=C(\C(=S)Nc1cccc2ccccc12)[n+]1ccccc1)c1ccc(Cl)s1	73.3*	2.5	6.9	-0.3	16.2	-7.7
Cc1csc(NC(=O)c2cnc3ccccc3n2)n1	57.1*	46.0	-3.5	1.8	21.4	-0.7
COc1ccc2[nH]cc(CCNC(=O)COc3cc(C)cc4oc(=O)cc(C)c34)c2c1	4.3	3.7	13.3	0.7	0.4	-1.8
CS(=O)(=O)Nc1nnc(Cc2ccccc2)s1	2.8	10.2	5.0	1.2	12.3	11.0*
CCOc1ccc2nc(NC(=O)Nc3ccccc3)sc2c1	77.9*	2.7	-9.5	-0.1	9.5	35.5*
Cc1ccccc1OCC(=O)NCC(=O)OCc1ccc(Br)cc1	0.9	-14.2	-5.4	1.2	1.6	-0.5
CC(=O)c1ccc(NS(=O)(=O)c2ccc([N+](=O)[O-])cc2)cc1	nt	nt	-3.1	nt	nt	-3.4
CC(=O)N1CCN(C(=O)COC(=O)CNC(=O)c2ccc(C)cc2)CC1	-0.7	2.1	4.6	0.8	nt	0.3
O=C1c2ccccc2C(=O)N1CCOc1cccc(Br)c1	31.4	29.0	-1.8	2.1	15.9	11.1*
O=C(Nc1ccc(NC(=O)c2ccco2)nc1)c1ccco1	2.4	12.9	-22.1	0.6	-8.5	-5.2
SMILES	AHR act	Mot1-301 SUMO	Cardio protect	NTR1 agonist	AI-2 QS modul	GRIN3A LBD mod
CC(OC(=O)c1ccc2c(=O)n3c(nc2c1)CCC3)C(=O)NC1CCCCC1C (stereo not drawn)	-1.0	-19.0	1.4	1.4	21.9	-7.2
Nc1ncnc2c1ncn2[C@@H]1O[C@H](C(=O)Nc2ccc(Oc3ccccc3)nc2)[C@@H](O)[C@H]1O	nt	nt	3.4	nt	nt	nt
Cc1ccc(NC(=O)CSc2nnc3c(n2)[nH]c2ccccc23)cc1	0.8	-9.4	-0.5	-0.1	30.0	-18.4
CCc1nnc(N/N=C/c2ccccc2F)n1N	30.7	-17.8	-8.1	1.7	31.6	-0.5
COc1ccc(S(=O)(=O)N(C)C[C@@H]2Oc3cc(C#CC4CCCCC4)ccc3S(=O)(=O)N([C@@H](C)CO)C[C@@H]2C)cc1	nt	nt	-15.9	nt	nt	nt
O=C1C(Cl)=C(NCCc2ccccc2)C(=O)N1CCc1ccccc1	35.4	36.2	-5.1	0.0	12.7	-9.9
CCC1(C)OC(=O)N2CCc3c(C)[nH]c4c(C)ccc(c34)C21C (stereo not drawn)	61.6*	-7.0	-0.6	-0.6	10.4	-6.2
CCOc1ccc2nc(NC(=S)NCc3ccccc3)sc2c1	-7.5	nt	-6.5	14.4	24.9	18.6*
O=C(/C=C/c1ccco1)Nc1nc(-c2ccccn2)cs1	21.3	-2.3	50.2*	2.4	41.2	-24.7
Cc1cc(C)c(OCC(=O)OCC(=O)NCc2ccco2)c(C)c1	nt	nt	6.1	nt	nt	nt
O=C(CC(SCCO)c1ccc([N+](=O)[O-])cc1)c1ccco1 (stereo not drawn)	-0.2	-13.3	-8.3	6.4	25.7	40.0*
CCCN1CCN(CC(O)COC(c2ccc(OC)cc2)c2ccc(OC)cc2)CC1 (stereo not drawn)	-0.3	-19.0	5.6	nt	-1.7	-0.1
Cc1cc(-c2ccccc2)nc(N/N=C/c2ccc([N+](=O)[O-])cc2)n1	-4.9	217.6	53.4*	2.3	18.6	23.8*
O=C(NCCc1ccc(Cl)cc1)C1CCN(c2cnccn2)CC1	2.2	3.3	4.4	-2.5	13.4	0.1
COc1ccc(-c2n[nH]c(C(F)(F)F)c2-c2cc3ccccc3o2)c(O)c1	-0.2	-21.7	-21.2	31.5	27.4	15.3*
O=C(Nc1cccc(Cl)c1)c1csc([C@@H]2C[C@H](O)[C@@H](CO)O2)n1	nt	nt	-3.2	nt	nt	nt
CCn1c2ccccc2c2cc(NC(=O)CSc3nnc(-c4ccc(OC)c(OC)c4)n3N)ccc21	32.6	-26.3	38.2	-2.4	12.2	-0.9
O=C(CSc1nc2ccccc2[nH]1)Nc1nc(-c2cccc(Br)c2)cs1	64.5*	7.7	1.7	30.4	21.7	0.5
Cc1ccc(CC2(C)C(=O)Nc3c(Cl)ccc(Cl)c32)cc1 (stereo not drawn)	nt	nt	-10.0	nt	nt	nt
Nc1ccc(C(=O)N/N=C\c2ccc(OC(=O)c3ccccc3Cl)cc2)cc1	1.7	-11.9	7.4	-0.7	-12.3	3.5
CCOC(=O)COc1cc(-n2c(=S)[nH]c3cc(OC)c(OC)cc3c2=O)c(Cl)cc1Cl	0.9	2.9	4.3	3.2	31.3	12.6*
